AmpC inh no det – inhibitors of E. coli AmpC beta-lactamase without detergent | 1.8% of 71,000 active | Potency, µM (top dose mostly 28.7 µM), inactives show top-dose activity change, negative = inhibition | AID 585 | AmpC nitrocefin hydrolysis, absorbance 480 nm, no detergent; note: % of control where 0% means no effect
Target sequence (P00811 whole entry, looked up): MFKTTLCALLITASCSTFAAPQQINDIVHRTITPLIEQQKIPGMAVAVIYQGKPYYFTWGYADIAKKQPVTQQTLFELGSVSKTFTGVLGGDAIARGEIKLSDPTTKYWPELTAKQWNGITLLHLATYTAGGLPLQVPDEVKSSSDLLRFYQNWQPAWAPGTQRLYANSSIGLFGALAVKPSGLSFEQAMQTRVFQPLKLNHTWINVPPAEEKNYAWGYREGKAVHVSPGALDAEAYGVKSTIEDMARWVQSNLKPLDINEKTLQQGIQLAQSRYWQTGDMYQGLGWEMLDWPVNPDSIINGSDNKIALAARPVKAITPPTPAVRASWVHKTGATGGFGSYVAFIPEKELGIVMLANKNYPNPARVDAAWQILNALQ
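AmpC in 20 mM phosphate buffer pH 7.0 was preincubated 15 min at room temperature with compounds. Nitrocefin (800 uM stock) was then added and hydrolysis followed at 480 nm every 20 s for 4 min.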
AmpC det inh – inhibitors of E. coli AmpC beta-lactamase with detergent; P00811; purified AmpC, nitrocefin hydrolysis with detergent; Potency, µM (top dose mostly 28.7 µM), for the others: top-dose activity change, negative = inhibition; 0.09% of 71,000 active; AID 584; active = well fitted curve in the direction sought with a large enough effect; inconclusive = small, poorly fitted or top-dose-only effect; note: % is set by controls: 0 for no effect and ±100 for the full control effect
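E. coli AmpC (5.3 nM) in 20 mM phosphate pH 7.0 with 0.01% Triton X-100, preincubated 15 min RT with compound; nitrocefin (2 uL of 800 uM stock) hydrolysis followed by 480 nm absorbance every 20 s over 4 min.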
Prx2 Sm inh – Schistosoma mansoni Prx2 inhibition; S. mansoni Prx2 activity coupled to TGR/GSH (TGR is thioredoxin glutathione reductase), NADPH fluorescence loss, qHTS; Potency, µM; 0.07% of 65,000 active
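Activity is read as the drop in NADPH fluorescence (365/450 nm), recorded every 30 sec for 8 min after H2O2 addition. Prx2 is coupled to TGR-driven NADPH oxidation through glutathione, in phosphate buffer pH 7.4.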
LT uptake inh – inhibitors of anthrax lethal toxin internalization | Potency, µM (titrated, usually from 40 µM), for the others: at the top dose activity change, negative = inhibition, hits mostly inhibitors | Cells, anthrax lethal toxin internalization, FRET ratio (460/530) | 0.67% of 70,000 active; note: % is set by controls: 0 for no effect and ±100 for the full control effect; nearly all actives have a fitted effect of over 50% in size
* marks the source's active call; other numbers are inactive results; u = inconclusive; x = no result given; [ ] = another dose, or the depositor's remark. The list is not random: actives were taken first. Their share in the collection is about 2.6%. Unless noted, calls come from the whole dose curve. Potency is the fitted concentration of half-maximal effect.

SMILES	AmpC inh no det	AmpC det inh	Prx2 Sm inh	LT uptake inh
CCN(C(=O)c1cnc(N2CCN(c3ncccn3)CC2)c2ccccc12)c1cccc(Cl)c1	95%	-4%	>57	16µM*
N#CC1=C2SCN(c3ccccc3)CN2C(=O)CC1c1cccs1 (stereo not drawn)	-6%	-5%	>57	-13%
O=C(NCCN1C(=O)C2C3C=CC(C3)C2C1=O)N1CCCCC1 (stereo not drawn)	4µM*[single pt active]	13%	>57	-7%
COc1ccccc1C(c1nnnn1CCc1ccccc1)N1CCN(c2ccccc2)CC1 (stereo not drawn)	27%	-1%	>57	7.9µM*
COc1ccc(OC)c(NC(=O)c2cc(-c3cc(Cl)ccc3O)n[nH]2)c1	10µM*	-1%	>57	x
Cc1nnc(SCC(=O)Nc2ccc3c4c(cccc24)CC3)n1C	6%	-2%	x	2%
Cc1ccc(-c2cn(S(=O)(=O)c3cccc4nsnc34)nc2N)cc1	-13%	-3%	>57	25%
COc1ccccc1C(=O)N(Cc1ccco1)C1CCS(=O)(=O)C1 (stereo not drawn)	8%	15%	>57	3%
O=C(NCCN1C(=O)C2C3C=CC(C3)C2C1=O)Nc1ccccc1 (stereo not drawn)	4µM*[single pt active]	14%	>57	-2%
O=C(Nc1ccc2c(c1)OCO2)C1CCN(S(=O)(=O)c2cccs2)CC1	u	10%	>57	-10%
O=C(c1ccc(CS(=O)(=O)c2ccccc2)o1)N1CCOCC1	2.5µM*[single pt active]	10%	>57	-14%
COc1cc(C2C(C(=O)OC(C)C)=C(C)Nc3ncnn32)cc(OC)c1OC (stereo not drawn)	4µM*[single pt active]	14%	>57	-1%
CCOC(=O)C1=C(C)N=c2s/c(=C/c3ccco3)c(=O)n2C1c1cccc(OC)c1 (stereo not drawn)	7.9µM*	6%	>57	u
CCOc1cccc(-c2nnc3sc(COc4ccc(Cl)cc4)nn23)c1	7.9µM*	-1%	>57	-3%
CCCS(=O)(=O)N1CCCC(C(=O)NCc2cccnc2)C1 (stereo not drawn)	-1%	-1%	>57	-14%
Cc1nn2c(=O)cc(CSc3nc4ccccc4[nH]3)nc2s1	4µM*[single pt active]	13%	>57	8%
O=C(Nc1nccs1)C1CCCN(S(=O)(=O)c2cccnc2)C1 (stereo not drawn)	4µM*[single pt active]	12%	>57	0%
CCN1CCN(C(=O)N[C@H](C(=O)N[C@@H]2C(=O)N3[C@@H]2SC(C)(C)[C@@H]3C(=O)O)c2ccccc2)C(=O)C1=O	u	u	>57	-1%[3.58 µM]
Cc1cc(N2C(=O)C3CCCN3C2c2cccc(Cl)c2)no1 (stereo not drawn)	9%	-4%	>57	-10%
O=C(c1ccc(CS(=O)(=O)c2ccc(Br)cc2)o1)N1CCCC1	4µM*[single pt active]	15%	>57	-4%
O=C(CSc1nc2ccccc2c(=O)n1Cc1ccco1)NCc1ccccc1	-23%	21%	>57	-9%
CCN1CCN(C(=O)C(NS(=O)(=O)c2ccc3nc(C)sc3c2)C(C)C)CC1 (stereo not drawn)	13%	9%	>57	0%
O=C(CCN1C(=O)C2C3C=CC(C3)C2C1=O)NCC1CCCO1 (stereo not drawn)	-5%	-2%	>57	-5%
CCOC(=O)c1c(CN(CC)CC)oc2cc(Br)c(O)cc12	4µM*[single pt active]	8%	>57	u
COc1ccc2cc3cc(C(=O)NCc4ccc5c(c4)OCO5)oc3nc2c1	3%	-2%	>57	9%
SMILES	AmpC inh no det	AmpC det inh	Prx2 Sm inh	LT uptake inh
CC(C)(C)OC(=O)N[C@@H](Cc1ccccc1)c1nnc(SCC(=O)O)o1	-4%	12%	>57	u
Cc1ccc(NC(=O)NCCCN2CCOCC2)cc1	-4%	-5%	>57	-4%
CCN(CC)CCCNc1nnc(C)c(=O)[nH]1	-4%	0%	>57	5%
CN(C)c1nc(N2CCCCC2)nc(N2CCCCC2)n1	4µM*[single pt active]	14%	>57	-18%
O=C(Nc1ccc2c(c1)OCO2)C1Cc2ccccc2CN1S(=O)(=O)c1cccs1 (stereo not drawn)	10µM*[single pt active]	-6%	>57	u
CCOc1c(P(=S)(N(C)C)N(C)C)c(C)nn1-c1ccccc1	62%	-1%	>57	-14%
Cc1ccc(-c2noc(-c3ccccc3Br)n2)cc1	-17%	10%	x	u
O=C(NCCC1=CCCCC1)C1CCCN(S(=O)(=O)c2cccnc2)C1 (stereo not drawn)	2.5µM*[single pt active]	12%	>57	-14%
COc1ccc(S(=O)(=O)Cc2ccc(C(=O)NCc3cccnc3)o2)cc1	4µM*[single pt active]	16%	>57	-9%
COC(=O)c1[nH]c2ccc(C)cc2c1NC(=O)CN1CCC(C)CC1	20%	-3%	>57	x
COc1ccc(CN2C(=O)C3C4C=CC(C4)C3C2=O)cc1 (stereo not drawn)	0%	-3%	>57	3%
NC(=O)CN1CCN(C(=O)NC2CCCCC2)CC1	3.2µM*[single pt active]	16%	>57	-2%
COc1ccc(C2C(C(C)=O)=C(C)Nc3ncnn32)cc1OC (stereo not drawn)	-5%	0%	>57	u
COC(=O)c1ccccc1NC(=O)CSc1nc(N)cc(N)n1	7%	15%	>57	13%
Cc1nc2cnc(Nc3ccccc3)nc2n(Cc2cccs2)c1=O	6%	-2%	>57	u
CCOC(=O)C1CCCN(C(=O)c2ccc(CS(=O)(=O)c3ccc(C)cc3)o2)C1 (stereo not drawn)	2.5µM*[single pt active]	11%	>57	-8%
CC1(C)Cn2c(nnc2-c2ccccc2)S1	-3%	-1%	>57	-6%
N#CC(C#N)=NNc1ccc2cn[nH]c2c1	-1%[5.75 µM]	-4%[5.75 µM]	x	-11%[8 µM]
CC1(C)S[C@@H]2[C@H](NC(=O)[C@H](C(=O)O)c3ccsc3)C(=O)N2[C@H]1C(=O)O	4µM*	5µM*	>57	0%[3.58 µM]
CN[C@H]1CC[C@@H](c2ccc(Cl)c(Cl)c2)c2ccccc21	x	x	x	10µM*
O=C(c1ccc(CS(=O)(=O)c2ccc(Br)cc2)o1)N1CCN(C2CCCCC2)CC1	-2%	6%	>57	-3%
CNC(=O)c1ccc(Oc2ccc(C(=O)NC)cc2)cc1	-16%	-4%	>57	10%
CC(Sc1nc(-c2ccccc2)cc(C(F)(F)F)n1)C(=O)N1CCCC1 (stereo not drawn)	4µM*[single pt active]	14%	>57	-2%
O=C(NCCN1CCCC1)c1ccc(CS(=O)(=O)c2c(Cl)cccc2Cl)o1	4µM*[single pt active]	13%	>57	-9%
Cn1cccc1Cc1nnc(SCC(=O)N2CCOCC2)n1-c1ccc(F)cc1	4µM*[single pt active]	14%	>57	0%
COc1ccc(NC(=O)c2cc(-c3cc(C)ccc3O)n[nH]2)cc1Cl	-12%	-3%	>57	u
c1ccc(-c2ccc(-c3nc(-c4ccccn4)no3)cc2)cc1	44%	12%	x	3.2µM*
